{"source": "PubChem BioAssay AID1981", "about": "(Southern Research Specialized Biocontainment Screening …, 2009)", "note": "Hit rate of the full screen: of about 2,200 compounds, about 480 (22%) were called active. No rule for the calls is given here. Not all results are given here. Entries with a potency or affinity are not part of this list."}
{"experiment": "S. Typhimurium GFP fluorescence modified counterscreen for PhoP regulon inhibitor project dose response (AID 1981)", "conditions": "4 h; series mostly up to 150 µM"}
{"molecule": "O=c1[nH]c(SCc2nc3ccccc3c(=O)n2-c2ccccc2C(F)(F)F)nc2ccccc12", "outcome": "inactive"}
{"molecule": "CCC(OC(=O)C(NC(=O)c1ccccc1)c1ccccc1)C(=O)Nc1cc(C)on1", "note": "(stereo not given)", "outcome": "inactive"}
{"molecule": "S=c1[nH]nc(Cc2cccc3ccccc23)o1", "outcome": "inactive"}
{"molecule": "Cc1ccc(S(=O)(=O)N2C(=O)CCC2C(=O)N2CCN(C)CC2)cc1", "note": "(stereo not given)", "outcome": "inactive"}
{"molecule": "CN(C)c1nc(N)nc(Cn2ccnc2)n1", "outcome": "inactive"}
{"molecule": "CC(NCc1ccc(Cl)c(Cl)c1)C(O)c1ccccc1", "note": "(stereo not given)", "outcome": "inactive"}
{"molecule": "CCCc1cc(C(=O)Cc2ccc(C(=O)OCC)o2)c(O)cc1O", "outcome": "inactive"}
{"molecule": "COc1ccc(C(=O)Nn2c(SCC(=O)N3CCC(C)CC3)nc3ccccc3c2=O)cc1", "outcome": "inactive"}
{"molecule": "O=C(COc1ncnc2sccc12)N1CCN(S(=O)(=O)c2ccc(Cl)cc2)CC1", "outcome": "inactive"}
{"molecule": "O=S(=O)(c1ccc2c(c1)OCCO2)N1CCN(c2cccc(Cl)c2)CC1", "outcome": "inactive"}
{"molecule": "COc1ccc(N(C(=O)CCl)C(C(=O)NCCc2ccccc2)c2cccs2)cc1", "note": "(stereo not given)", "outcome": "inactive"}
{"molecule": "S=C(Nc1ccc2snnc2c1)N1CCN(c2ccccn2)CC1", "outcome": "inactive"}
{"molecule": "CCn1c2ccccc2c2nnc(SCC(=O)Nc3ccc4c(c3)OCO4)nc21", "outcome": "inactive"}
{"molecule": "CCCn1c(SCC(=O)c2c(C)[nH]c(C)c2C(=O)OCC)nc2ccccc21", "outcome": "inactive"}
{"molecule": "Clc1ccc(CNc2ccc(CNc3ncn[nH]3)cc2)cc1", "outcome": "inactive"}
{"molecule": "COc1cc(CNc2ccc(CNc3ncn[nH]3)cc2)ccc1OCc1ccccc1", "outcome": "inactive"}
{"molecule": "CC(C)(C)c1n[nH]c(=S)n(/N=C/c2cccs2)c1=O", "outcome": "inactive"}
{"molecule": "Cc1cccc(Nc2nnc(SCC(=O)NC3CCCc4ccccc43)s2)c1", "note": "(stereo not given)", "outcome": "inactive"}
{"molecule": "CCCCOc1ccc(S(=O)(=O)NNC(=O)C2Cc3c(ccc4ccccc34)O2)cc1", "note": "(stereo not given)", "outcome": "inactive"}
{"molecule": "Clc1ccc(SCCCCn2ccnc2)cc1", "outcome": "inactive"}
{"molecule": "Cc1c(NS(=O)(=O)c2ccccc2)c(=O)n(-c2ccccc2)n1C", "outcome": "inactive"}
{"molecule": "CN1CCN(Cc2nc3ccccc3c(=O)[nH]2)CC1", "outcome": "inactive"}
{"molecule": "CC(O)CNc1cc(N)c([N+](=O)[O-])cc1[N+](=O)[O-]", "note": "(stereo not given)", "outcome": "inactive"}
{"molecule": "O=P1(NC2CCCC2)COc2ccccc2OC1", "outcome": "inactive"}
{"molecule": "c1ccc(Nc2nc3ccccc3[nH]2)nc1", "outcome": "inactive"}
{"molecule": "c1ccc(Nc2ccnc(Nc3ccccc3)n2)cc1", "outcome": "inactive"}
{"molecule": "O=C1CN(C(=O)COC(=O)CCC(=O)c2ccc3c(c2)OCCO3)c2ccccc2N1", "outcome": "inactive"}
{"molecule": "CSC(=NS(=O)(=O)c1ccccc1)SC", "outcome": "inactive"}
{"molecule": "O=C(c1ccccc1)C(CN1CCCC1)c1ccccc1", "note": "(stereo not given)", "outcome": "inactive"}
{"molecule": "NC1=NC(=Nc2ccc(Cl)cc2)c2ccccc21", "outcome": "inactive"}
{"molecule": "C(=Nc1ccc(Nc2ccccc2)cc1)c1ccc2ccccc2c1", "outcome": "inactive"}
{"molecule": "CCOC(=O)N1CCN(c2nc(C)c3c(n2)CCCC3=O)CC1", "outcome": "inactive"}
{"molecule": "Cc1cc(=O)oc2cc(OCC(O)CN3CCc4ccccc4C3)ccc12", "note": "(stereo not given)", "outcome": "inactive"}
{"molecule": "CN1CCCC(OC(=O)c2ccc3c(c2)OCCO3)C1", "note": "(stereo not given)", "outcome": "inactive"}
{"molecule": "COc1nc(N(c2ccccc2)c2ccccc2)nc(-n2ccnc2)n1", "outcome": "inactive"}
{"molecule": "COCCCNc1ccnc2c(Cl)cccc12", "outcome": "inactive"}
{"molecule": "COc1ccc(-c2cc(C(=O)Nc3ccc(S(=O)(=O)Nc4ncccn4)cc3)c3ccccc3n2)cc1", "outcome": "inactive"}
{"molecule": "O=C(c1ccco1)N1CCN(c2ncnc3c2[nH]c2ccccc23)CC1", "outcome": "inactive"}
{"molecule": "COC(=O)c1ccc(Sc2ccccc2NS(=O)(=O)c2ccc(C)cc2)nc1", "outcome": "inactive"}
{"molecule": "CN(CC(=O)NCc1cccc(F)c1)C(=O)c1ccco1", "outcome": "inactive"}
{"molecule": "C=CCOc1ccc(/C=N/NC(=O)CN(c2cc(Cl)ccc2OC)S(=O)(=O)c2ccc(C)c([N+](=O)[O-])c2)cc1", "outcome": "inactive"}
{"molecule": "CN(CC(=O)Nc1ccc(C#N)cc1)Cc1ccc(Cl)cc1", "outcome": "inactive"}
{"molecule": "O=C(CSc1ccc(Cl)cc1)Nc1ccccc1N1CCN(C(=O)c2ccc(Cl)cc2)CC1", "outcome": "inactive"}
{"molecule": "Cc1nc(C(=O)Nc2ccc(Cl)cc2)nn1-c1ccc([N+](=O)[O-])cc1", "outcome": "inactive"}
{"molecule": "OC1(c2ccc3ccccc3c2)CCN(Cc2ccccc2)C1", "note": "(stereo not given)", "outcome": "inactive"}
{"molecule": "NNC(=O)c1cc2ccccc2cc1O", "outcome": "inactive"}
{"molecule": "NC(=NCCc1c[nH]c2ccccc12)NC(=O)c1ccc(F)cc1", "outcome": "inactive"}
{"molecule": "C=CCSc1ncnc2sc(C)c(C)c12", "outcome": "inactive"}
{"molecule": "Cc1cc2cc(CCNC(=O)c3cccs3)c(=O)[nH]c2cc1C", "outcome": "inactive"}
{"molecule": "CCOC(=O)c1cnc2ccc(OC)cc2c1Nc1ccc2c(c1)OCCO2", "outcome": "inactive"}
{"molecule": "COc1cccc(Cn2cnc3c(NS(=O)(=O)c4cccc(Cl)c4Cl)c(C)c(C)cc32)c1", "outcome": "inactive"}
{"molecule": "Cc1cc(Oc2ccc(-c3nnc(-c4ccccc4)o3)cc2[N+](=O)[O-])ccc1Cl", "outcome": "inactive"}
{"molecule": "O=c1[nH]c(CSc2nnc(NCCCN3CCOCC3)s2)nc2cc(Cl)ccc12", "outcome": "inactive"}
{"molecule": "O=C(Nc1ccc(O)cc1)c1cc2n(n1)C(C(F)(F)F)CC(c1ccco1)N2", "note": "(stereo not given)", "outcome": "inactive"}
{"molecule": "CCOc1cc(C2Nc3cccc4cccc(c34)N2)ccc1O", "outcome": "inactive"}
{"molecule": "OC(COc1ccc2c(c1)CCC2)Cn1cnc2ccccc21", "note": "(stereo not given)", "outcome": "inactive"}
{"molecule": "O=C1CC(SCc2nc3ccccc3[nH]2)C(=O)N1c1ccc(Cl)cc1", "note": "(stereo not given)", "outcome": "inactive"}
{"molecule": "Cc1c(Cl)cccc1NC(=O)CSc1ncnc2c1cnn2CCc1ccccc1", "outcome": "inactive"}
{"molecule": "Cc1ccc(S(=O)(=O)N2CCC(C(N)=O)CC2)c(C)c1C", "outcome": "inactive"}
{"molecule": "O=C1C2=C(NC(=S)NC2c2ccc(Cl)cc2)NC(c2ccc(Cl)cc2)N1c1ccc(Cl)cc1", "note": "(stereo not given)", "outcome": "inactive"}
{"molecule": "Cc1nc(-c2ccccc2)cc(=O)[nH]1", "outcome": "inactive"}
{"molecule": "CC(=O)C1=C(C)Nc2ncnn2C1c1ccccc1OCc1ccccc1", "note": "(stereo not given)", "outcome": "inactive"}
{"molecule": "O=C(Nc1ccc2c(c1)OCO2)c1cnn2cccnc12", "outcome": "inactive"}
{"molecule": "OCCN(Cc1ccccc1)Cc1ccc(Cl)cc1", "outcome": "inactive"}
{"molecule": "CC(O)CNCCNCc1c(OCc2ccccc2)ccc2ccccc12", "note": "(stereo not given)", "outcome": "inactive"}
{"molecule": "N#CC1=C(N)Oc2c(O)cc3ccccc3c2C1c1ccsc1", "note": "(stereo not given)", "outcome": "inactive"}
{"molecule": "COc1ccc(Nc2ccc3c(c2)=NC2(CCCCC2)[N+]=3[O-])cc1", "outcome": "inactive"}
{"molecule": "COc1ccc(Nc2sc(C(=O)Nc3cccc(Cl)c3)c(N)c2C(=O)Nc2ccccc2OC)cc1", "outcome": "inactive"}
{"molecule": "COc1ccc(OCCSc2nnc(-c3ccc(OC)cc3)n2N)cc1", "outcome": "inactive"}
{"molecule": "O=C(CC(NS(=O)(=O)c1ccc(Cl)cc1)c1ccco1)N1CCc2ccccc21", "note": "(stereo not given)", "outcome": "inactive"}
{"molecule": "Cc1cc(-c2nnc(-c3ccccc3)c(-c3ccccc3)n2)c(C)o1", "outcome": "inactive"}
{"molecule": "CO/N=C\\CC(=O)Nc1ccc(F)cc1", "outcome": "inactive"}
{"molecule": "Cc1ccc(NC(=S)NCc2cccnc2)cc1", "outcome": "inactive"}
{"molecule": "Oc1ccc(/C=N/NC(=S)Nc2cccnc2)c(O)c1", "outcome": "inactive"}
{"molecule": "COc1cccc(NC(=O)NCCCN2CCN(c3ccc(F)cc3)CC2)c1", "outcome": "inactive"}
{"molecule": "Cc1ccc(-n2c(C)cc(-c3csc(N)n3)c2C)cc1", "outcome": "inactive"}
{"molecule": "CCOc1ccc(C(=O)Nc2ccccc2CC)cc1[N+](=O)[O-]", "outcome": "inactive"}
{"molecule": "CCOc1ccc(C(=O)NC(=S)Nc2ccc(N3CCCCC3)cc2)cc1[N+](=O)[O-]", "outcome": "inactive"}
{"molecule": "CCOc1ccc(CSC(=N)N)cc1[N+](=O)[O-]", "outcome": "inactive"}
{"molecule": "CC(C)NC(=O)/C(=N\\O)c1ccccc1", "outcome": "inactive"}
{"molecule": "Cc1ccc(Oc2nnc(-c3ccccc3)c3ccccc23)cc1", "outcome": "inactive"}
{"molecule": "CCn1c(SCC(=O)N2CCCCC2)nc(O)cc1=O", "outcome": "inactive"}
{"molecule": "Cc1ccc(Nc2cc(=O)[nH]c(=O)[nH]2)c(C)c1", "outcome": "inactive"}
{"molecule": "CCn1c2ccccc2c2cc(C3N=C(N)Nc4nc5ccccc5n43)ccc21", "note": "(stereo not given)", "outcome": "inactive"}
{"molecule": "CCn1cc(C(=O)O)c(=O)c2cc(OC)ccc21", "outcome": "inactive"}
{"molecule": "COc1ccc(Oc2coc3cc(OC(=O)c4cccs4)ccc3c2=O)cc1", "outcome": "inactive"}
{"molecule": "CCOC(=O)c1ccc(NC(=O)Nc2cc(C)on2)cc1", "outcome": "inactive"}
{"molecule": "COC(=O)C1C(=O)C=C(N2CCOCC2)CC1(C)C", "note": "(stereo not given)", "outcome": "inactive"}
{"molecule": "O=C(CNC(=O)OCc1ccccc1)NCC(=O)N1CCCC1C(=O)OCc1ccccc1", "note": "(stereo not given)", "outcome": "inactive"}
{"molecule": "COc1ccc(C2=C(Nc3ccc(C)cc3)c3ccccc3C2=O)cc1", "outcome": "inactive"}
{"molecule": "O=c1c(Cl)c(Cl)cnn1Cc1ccccc1Cl", "outcome": "inactive"}
{"molecule": "N=c1sccn1CC(=O)Nc1ccccc1Oc1ccccc1", "outcome": "inactive"}
{"molecule": "CC(=O)N1CCC(N(CCN2CCOCC2)C(=S)Nc2cccc(C)c2C)CC1", "outcome": "inactive"}
{"molecule": "CCCNC(=O)COC(=O)CCC(=O)c1ccc(F)cc1", "outcome": "inactive"}
{"molecule": "NC(=NCc1ccc2c(c1)OCO2)NC(=O)c1ccccc1", "outcome": "inactive"}
{"molecule": "O=C(CN1CCCCC1)Nc1cccc2c1OCO2", "outcome": "inactive"}
{"molecule": "O=C(Nc1ccc2oc(-c3ccc(Cl)c(Cl)c3)nc2c1)c1ncn[nH]1", "outcome": "inactive"}
{"molecule": "CCOC(=O)C1=C(C)Nc2nc3ccccc3n2C1c1cccs1", "note": "(stereo not given)", "outcome": "inactive"}
{"molecule": "COc1ccc(-c2nc3ccccc3c(=O)n2-c2nccs2)cc1", "outcome": "inactive"}
{"molecule": "Brc1cccc(CNc2nc3ccccc3n2CCN2CCCCC2)c1", "outcome": "inactive"}
{"molecule": "CC(=O)N1C(=O)C2(C(C#N)=C(N)Oc3c2c(C)nn3-c2ccccc2)c2ccccc21", "note": "(stereo not given)", "outcome": "inactive"}
{"molecule": "CCCCn1cnc2c(cnn2-c2ccc(F)cc2)c1=O", "outcome": "inactive"}
{"molecule": "CC(NC(=O)C1(C)CC1(Br)Br)C(C)(C)C", "note": "(stereo not given)", "outcome": "inactive"}
{"molecule": "Cc1ccc(C(=O)C(OC(=O)COc2ccccc2C)c2ccccc2)cc1", "note": "(stereo not given)", "outcome": "inactive"}
{"molecule": "Cc1ccc(C(=O)NNc2c3ccccc3nc3ccccc23)cc1", "outcome": "inactive"}
{"molecule": "O=C(NCCc1ccccc1)c1ccc2nc(-c3ccco3)c(-c3ccco3)nc2c1", "outcome": "inactive"}
{"molecule": "C=CCOc1ccccc1CNCCCN1CCOCC1", "outcome": "inactive"}
{"molecule": "O=c1[nH]c(NCc2ccco2)nnc1Cc1ccccc1Cl", "outcome": "inactive"}
{"molecule": "Nc1cc(N)cc(-c2nc3ccccc3[nH]2)c1", "outcome": "inactive"}
{"molecule": "O=C(NNc1c2ccccc2nc2ccccc12)c1cccc(O)c1", "outcome": "inactive"}
{"molecule": "COc1ccc(S(=O)(=O)n2nc(OC(=O)c3cccs3)cc2N)cc1", "outcome": "inactive"}
{"molecule": "CC(=O)C1=C(C)NC(SCSc2ccccc2)=C(C#N)C1c1cccnc1", "note": "(stereo not given)", "outcome": "inactive"}
{"molecule": "COC(=O)CCC(=O)Nc1ccc(Cl)c(Cl)c1", "outcome": "inactive"}
{"molecule": "S=C(Nc1ccc(Cl)c(Cl)c1)N1CCOCC1", "outcome": "inactive"}
{"molecule": "CCC(Sc1ncccc1C(=O)OC(C)C)C(=O)N1CCOCC1", "note": "(stereo not given)", "outcome": "inactive"}
